In the library only some 20% were active in any assay of this set; here they are far more common.
HCMV antiviral – human cytomegalovirus inhibition. HFF cells, HCMV-luciferase reporter, 72 h; hits give low values. activity change, negative = inhibition, % at 57.5 µM. hit rate 4.5% among 410,000. AID 1259415; in the data active means activity change below about -60%; inconclusive means no clear call, values can overlap the other calls; inactive means above about -39%; further: on the % scale 0 is the no-effect control and ±100 the full control effect
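Inhibition of viral replication was scored as loss of reporter luminescence in HFFs infected with HCMV-luciferase (MOI 1 PFU/cell) for 72 h; compounds tested at 2 doses, normalized to buffer and Salinomycin controls.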
Pf growth 96h – P. falciparum growth inhibition at 96 hour, primary screen for plastid delayed-death inhibitors | P. falciparum luciferase reporter growth, 96 h | AID 504834 | Potency, µM (series often up to 28.7 µM), for the others: at the highest dose activity change, negative = inhibition, most hits filed as inhibitors | hit rate 6.9% among 320,000; further: potency means the concentration at half of the fitted maximal effect; on the % scale 0 is the no-effect control and ±100 the full control effect
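Infected RBCs, 2% Hct / 0.05% parasitemia final; luciferase-reporter P. falciparum; cpd 96 h, 37 C, 5% CO2; luciferase detection reagent; luminescence.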
Shiga toxin inh – Shiga toxin inhibition; Vero cells, Shiga toxin protein synthesis inhibition reporter; inhibition, % at 38.7 µM; hit rate 9.2% among 290,000; in the data active means inhibition mostly above about 28%, no sharp cut-off; inactive means mostly below about 43%; further: 0% is about no effect
Pf growth 48h – inhibits P. falciparum growth in the first generation, 48 h | P. falciparum luciferase growth in erythrocytes, 48 h | Potency, µM (series often up to 28.7 µM), for inactives: at the highest dose activity change, negative = inhibition, most hits filed as inhibitors | hit rate 5.9% among 310,000 | AID 504832; further: potency means the concentration at half of the fitted maximal effect; on the % scale 0 is the no-effect control and ±100 the full control effect
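Luciferase-expressing parasites in RBCs, 2% Hct / 0.1% parasitemia final; RPMI 1640 + 0.5% Albumax; 37 C, 5% CO2, one generation; luminescence read-out, lower signal = inhibition.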
CHX counter – counter-screen hit for Shiga toxin inhibitors, cycloheximide; cell reporter, cycloheximide protein synthesis inhibition counterscreen; max response, %; hit rate 12% among 300,000; in the data active means max response mostly above about 13%, no sharp cut-off; inactive means mostly below about 14%; further: read at 38.3 µM for the half of the compounds with a filed dose; 0% is about no effect
* hit, by the source's call. Unless noted, the call rests on the fitted dose curve; in most records, active means well fitted inhibition curve with a large enough effect; inconclusive means small, poorly fitted or top-dose-only effect, or another doubt; inactive means no such curve, though single readings can be large or run the other way.

`CCOC(=O)C1CCCN(c2ccc(NC(=O)c3snc4c(=O)[nH]c(C)nc34)cc2)C1` (stereo not given) gave HCMV antiviral 49, Pf growth 96h 0.93µM*, Shiga toxin inh -9, Pf growth 48h inconclusive and CHX counter 6.
Screening COc1ccc(NC(=O)CNS(=O)(=O)c2cccs2)cc1 returned HCMV antiviral -10, Pf growth 96h 0%, Shiga toxin inh 6, Pf growth 48h 23% and CHX counter 17.
CCN(CC)S(=O)(=O)c1ccc(-c2csc(C)n2)s1 was read as HCMV antiviral -15, Pf growth 96h 34%, Shiga toxin inh 13, Pf growth 48h 43% and CHX counter 7.
`CC1(C)OC(=O)C2=C(C[C@@H](C3CCCC3)O[C@H]2CCc2cccc(Cl)c2)O1` gave HCMV antiviral -8.
CCOc1ccc2nc(SCC(=O)Nc3ccc4[nH]c(=O)[nH]c4c3)[nH]c2c1 was read as HCMV antiviral -27, Pf growth 96h -64% and Pf growth 48h inconclusive.
`CCN1CCN(c2ccc(N=Cc3ccc(O)cc3O)cc2)CC1` gave HCMV antiviral 92, Pf growth 96h inconclusive, Shiga toxin inh -2, Pf growth 48h 6% and CHX counter -1.
`Cc1cccc(C2=N[C@@H](Cc3ccccc3)CO2)c1` gave Shiga toxin inh active and CHX counter 49*.
`COc1ccc(-c2csc(N(CC3CCCO3)C(=O)c3ccc(C)cc3)n2)cc1` (stereo not given) gave HCMV antiviral -19, Pf growth 96h 10µM*, Shiga toxin inh -14, Pf growth 48h 5.2µM* and CHX counter -3.
For CC(C)C(=O)NC(c1ccccc1Cl)c1c(O)ccc2ccccc12 (stereo not given) the results were HCMV antiviral 0, Pf growth 96h 4.7µM*, Shiga toxin inh -14, Pf growth 48h 9.3µM* and CHX counter -6.
`CN(C)c1nc(N/N=C/c2c[nH]c3ccccc23)nc(N2CCOCC2)n1` gave HCMV antiviral -27, Pf growth 96h -27%, Shiga toxin inh -5, Pf growth 48h inconclusive and CHX counter -5.
`CCC[C@H]1[C@@H](NC(=O)NCCCC(=O)OCC)CC[C@@]23CCCN2C(=O)CCC[C@@H]13` gave HCMV antiviral 4.
COc1cccc(C(=O)NCC2CCCN2S(=O)(=O)c2ccccc2)c1 (stereo not given) was read as HCMV antiviral -9, Pf growth 96h 12µM* and Pf growth 48h inconclusive.
For CCCN(C(=O)CCOc1ccc(C(C)(C)C)cc1)c1c(N)n(Cc2ccccc2)c(=O)[nH]c1=O the results were HCMV antiviral -18, Pf growth 96h inconclusive and Pf growth 48h 2.6µM*.
`CCC(=O)OC1(C(C)=O)CCC2C3CCC4=CC(=O)CCC4(C)C3CCC21C` (stereo not given) gave HCMV antiviral -11.
For COc1cc(C(=O)O)cc(OC)c1OCc1cc(C(=O)O)oc1C the results were HCMV antiviral -23, Pf growth 96h -11%, Shiga toxin inh -4, Pf growth 48h 7% and CHX counter 1.
For Cc1cc(N2CCN(C(=O)Nc3ccc(F)cc3F)CC2)c2ccccc2n1 the results were Pf growth 96h 15µM*, Shiga toxin inh 22, Pf growth 48h 10µM* and CHX counter 4.
CCOC(=O)C1=C(N)N2C(=O)C(C)SC2=C(C(=O)OC)C1c1cccc(OC)c1 (stereo not given) was read as HCMV antiviral -86*, Pf growth 96h 312%, Shiga toxin inh -14 and CHX counter -3.
`CC1(C)Cc2c(cnn2-c2cccc(F)c2)C(NC(=O)CN2CCCC2=O)C1` (stereo not given) gave HCMV antiviral 5, Pf growth 96h inconclusive, Shiga toxin inh 11*, Pf growth 48h -13% and CHX counter 11*.
For Cc1ccc(C(=O)NC(=S)NNC(=O)c2ccccc2O)cc1 the results were HCMV antiviral -81*, Pf growth 96h -6%, Shiga toxin inh 54* and CHX counter 19*.
For COc1cc2c(cc1OC)CN(c1ncccc1[N+](=O)[O-])CC2 the results were HCMV antiviral -27, Pf growth 96h 74%, Shiga toxin inh 55*, Pf growth 48h 49% and CHX counter 25*.
Screening Cc1cc(NC(=O)C(C)Oc2ccc(C(C)(C)C)cc2)no1 (stereo not given) returned HCMV antiviral -35, Pf growth 96h 10%, Shiga toxin inh -3, Pf growth 48h inconclusive and CHX counter 0.
COc1ccc(-c2csc(N3CCC(c4ccccc4)C3)n2)cc1 (stereo not given) was read as HCMV antiviral -2, Pf growth 96h 21%, Shiga toxin inh 13, Pf growth 48h 35% and CHX counter 11.
O=C(CCN1C(=O)C2C3C=CC(C3)C2C1=O)NCCc1ccccc1 (stereo not given) was read as HCMV antiviral 43, Pf growth 96h inconclusive, Shiga toxin inh 19, Pf growth 48h 29% and CHX counter 9.7*.
Screening Cc1c(/C=N/NC(=O)c2ccccc2O)c2ccccn2c1C(=O)c1ccc(F)cc1 returned HCMV antiviral -19, Pf growth 96h inconclusive, Shiga toxin inh 27, Pf growth 48h 8.3µM* and CHX counter 15*.
For COc1ccc(NC(=O)CN2CCC(NC(=O)C3CCCCC3)CC2)c([N+](=O)[O-])c1 the results were HCMV antiviral -8, Pf growth 96h inconclusive, Shiga toxin inh -34, Pf growth 48h 4% and CHX counter -2.
O=C(O)c1ccc(NC(=O)c2ccc(Br)c(S(=O)(=O)N3CCCC3)c2)cc1 was read as HCMV antiviral -10.
`COCCN(Cc1cc2cc(C)cc(C)c2nc1Cl)C(=O)Nc1ccccc1` gave HCMV antiviral 2, Pf growth 96h 0%, Shiga toxin inh -13, Pf growth 48h inconclusive and CHX counter 16*.
O=C(CCSCc1ccccc1F)NCCc1ccccc1 was read as HCMV antiviral 66, Pf growth 96h inconclusive, Shiga toxin inh 21, Pf growth 48h 26% and CHX counter 17*.
CCCCNc1c2c(nc3c(-c4ccccc4)c(C)nn13)CCC2 was read as HCMV antiviral -2, Pf growth 96h 9.3µM*, Shiga toxin inh 9 and CHX counter 6.
For Cc1cc(C(=O)Cn2nc(C(=O)O)c3ccccc3c2=O)c(C)n1CCc1ccc(F)cc1 the results were HCMV antiviral -32, Pf growth 96h 1%, Shiga toxin inh 19, Pf growth 48h -37% and CHX counter 20*.
Screening Cc1ccc(Cl)cc1NC(=O)c1sc(-n2nc(C)c(Cc3ccc4c(c3)OCO4)c2C)nc1C returned HCMV antiviral -7.
For CC(=O)Nc1cccc(C(=O)/C=C/c2ccc[nH]2)c1 the results were HCMV antiviral 28, Pf growth 96h 22%, Shiga toxin inh 54*, Pf growth 48h 39% and CHX counter 26*.
